# The whole screen tested about 320,000 compounds, of which about 2,100 (0.66%) were called active. Roughly 53% stayed inconclusive and do not appear here. Calls come from the whole dose curve; as a rule, active = well fitted inhibition curve with a large enough effect in the signal ratio, with a control signal flat (not every such curve was filed as active); inconclusive = small, poorly fitted or top-dose-only effect, or effect the other way, or a change in a side signal; inactive = flat fitted curve, though single readings scatter; the % refers to the signal ratio. Only a selection was taken, and actives are over-represented in it overall.
# Experiment: qHTS Assay for Lipid Storage Modulators in Drosophila S3 Cells;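 for cell number change: cells counted by Cell Tracker Red CMTPX staining in the red channel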; for lipid storage change, negative = inhibition: % is set by controls: 0 for no effect and ±100 for the full control effect
# Conditions: BODIPY lipid droplet fluorescence, 18-24 h, cells fed with added oleic acid; cell number change: measured here: cell count max response; series mostly up to 46.1 µM; lipid storage change, negative = inhibition: at the top concentration
# Procedure, shortened: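 Laser-scanning cytometry quantifies lipid droplet accumulation (500–530 nm total intensity; droplet/cell object ratio) in oleic acid-fed (400 uM added) Drosophila S3 cells treated with a concentration series. 20 uM Triacsin C defined 100% inhibition.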
# Potency is the fitted concentration of half-maximal effect.
Compound,"lipid storage change, negative = inhibition",cell number change [%],Potency,outcome
CC1CN(C(=O)c2ccccc2OCc2ccc(Cl)cc2Cl)CC(C)O1 (stereo unspecified),,-15,0.651 µM (active),
COc1ccccc1NS(=O)(=O)c1ccc2c(c1)CCN2C(=O)CCC(=O)O,11.3% (inactive),0.926,,
Cc1ccc(S(=O)(=O)N2CCC(=O)N(CCOCc3ccccc3C)CC2)cc1,,-1.04,,inactive
O=C(NCCOc1nc(N2CCCCC2)nc(N2CCCCC2)n1)Nc1ccccc1,,0.327,,inactive
Cc1nnc2n(c1=O)C(CS(=O)(=O)c1ccc3ccccc3c1)CS2 (stereo unspecified),7.18% (inactive),2.91,,
CCOc1ccc(-c2ccc(/C=C3/C(=N)N4C=CSC4=NC3=O)o2)c([N+](=O)[O-])c1,-13.3% (inactive),4.83,,
COc1cc(CO)cc(Br)c1OCC(=O)O,,9.61,2.06 µM (active),
Cc1ccc2nc(/C(C#N)=C\c3ccc([N+](=O)[O-])o3)[nH]c2c1,,-22.5,6.51 µM (active),
CC(=O)N1CCOc2ccc(S(=O)(=O)N3CCC(C(=O)NCc4ccc(C)cc4)CC3)cc21,-5.97% (inactive),17.2,,
Cc1nn(C)cc1C(C(=O)NC1CCCCC1)N(CCc1ccccc1)C(=O)c1cnccn1 (stereo unspecified),26.4% (inactive),19.3,,
N#Cc1ccc(C[C@@H](NS(=O)(=O)c2ccc(C(=O)O)cc2)C(=O)O)cc1,16.5% (inactive),17.7,,
O=C1CCCc2ccccc2N1,5.18% (inactive),15.4,,
COc1cc(NS(=O)(=O)c2ccc(N/C=C\C(=O)c3ccc(F)cc3)cc2)nc(OC)n1,10.9% (inactive),2.61,,
CCN(C(=O)COC(=O)/C=C/c1ccc(OC(F)F)c(OC)c1)C1CCS(=O)(=O)C1 (stereo unspecified),3.68% (inactive),4.02,,
COc1ccc(N(Cc2cc3ccc(C)cc3[nH]c2=O)C(=O)c2ccco2)cc1,,1.12,,inactive
COCCNC(=O)CN1C(=O)NC2(CCCc3cc(OC)ccc32)C1=O (stereo unspecified),,,,inactive
CSc1ccc(CN2CCCC(N3CCN(c4ccccc4)CC3)C2)cc1 (stereo unspecified),,-9.94,,inactive
COc1ccc(CC(=O)Nc2nc(-c3ccc(OC)c(OC)c3)cs2)cc1OC,-0.677% (inactive),-7.98,,
COC(=O)c1ccc(Cl)c(NC(=O)CN2CCN(C)CC2)c1,,-16,25.9 µM (active),
COc1ccc(OC)c(S(=O)(=O)N2CCCC(C(=O)N3CCCCCC3)C2)c1 (stereo unspecified),,-13.8,3.26 µM (active),
OCCNCc1cc(Br)ccc1OCc1ccc(F)cc1,-27.1% (inactive),-0.637,,
COc1ccc(-c2nc(CS(=O)(=O)CC(=O)NCc3ccccc3Br)c(C)o2)cc1,-6.39% (inactive),11.5,,
Cc1ccc(C(=O)NNC(=O)CSc2nnc3c(n2)[nH]c2ccc(F)cc23)cc1,,6.2,,inactive

Compound,"lipid storage change, negative = inhibition",cell number change [%],Potency,outcome
O=[N+]([O-])c1ccc(S(=O)(=O)CC2CSc3nc4ccccc4n32)cc1 (stereo unspecified),,-0.884,32.6 µM (active),
COc1ccc(C(C)=O)cc1CSc1nnc(Nc2ccccc2C)s1,22.8% (inactive),,,
CCOC(=O)[C@H]1[C@H]2COc3ccccc3[C@@H]2N2C(=O)c3ccc(Cl)cc3NC(=O)[C@@]12C,-24.5% (inactive),-18.8,,
CN(CCCNC(=O)CSc1cc(=O)n(C)c2ccc(Cl)cc12)Cc1ccccc1,1.37% (inactive),-6.41,,
CC12CCC(C(=O)Nc3ccccc3)(C(Br)C1=O)C2(C)C (stereo unspecified),-1.99% (inactive),-7.13,,
Cc1cc2c(cc(C(=O)OC(C(=O)NC3CCCCC3)C(C)C)n2C)o1 (stereo unspecified),,-21.3,1.46 µM (active),
COc1ccccc1-n1c(SCC(=O)N2CCOCC2)nc(O)c(Cc2ccccc2)c1=O,,-8.86,13 µM (active),
O=C(NC1(C(=O)NC2CCCCC2)CCCCC1)c1ccc2c(c1)OCO2,,4.66,,inactive
O=C(NCc1cccc(Cl)c1)C1CCC(=O)N(CCN2CCOCC2)C1 (stereo unspecified),33% (inactive),19,,
CCOC(=O)c1sc(NC(=O)OC)c(C(=O)OC)c1C,,11.2,,inactive
O=C(NC1CCCCCC1)C1CCN(S(=O)(=O)c2ccc(F)cc2)CC1,9.96% (inactive),-1.11,,
CC(OC(=O)Cc1n[nH]c(=O)c2ccccc12)C(=O)Nc1ccc(F)cc1 (stereo unspecified),,-13.8,,inactive [at 0.0737 µM]
CCNC(=O)CN(CCc1ccccc1)S(C)(=O)=O,-19.8% (inactive),-1.75,,
CC(=O)c1cccc(NC(=O)c2sc(Cl)nc2C)c1,-14.7% (inactive),12.6,,
CN(C)C(=O)NC(Nc1ccc(Cl)cc1Cl)C(Cl)(Cl)Cl (stereo unspecified),,,,inactive
COc1ccc(-c2onc3ccc(Cl)cc23)cc1,,,,inactive
COc1cc(CO)cc(Br)c1OCc1cccnc1,17.8% (inactive),-5.87,,
CC(=O)Nc1ccc(NC(=O)Nc2cc(C)cc(C)c2)cc1,-8.79% (inactive),7.61,,
C=CCN(C(=O)c1csnn1)C(C(=O)NC1CCCC1)c1c(F)cccc1Cl (stereo unspecified),,0.427,9.2 µM (active),
C[C@@H](O)C1NC(=O)[C@H](CCCCN)NC(=O)c2cc([N+](=O)[O-])cc(I)c2OCC[C@@H](C(N)=O)NC1=O (stereo partly specified),6.3% (inactive),-6.85,,
CC1Nc2ccc(C(=O)NC3CCCCC3)cc2NC1=O (stereo unspecified),,18.4,23.1 µM (active),
CCc1ccc(NC(=O)CN(N=Nc2nonc2C)c2nonc2C)cc1,0.106% (inactive),,,
Cc1ccc(S(=O)(=O)N(CC(=O)N2CCC(C)CC2)c2cccc(C)c2)cc1,,,,inactive
